Source: PubChem BioAssay (NCI)
Values joined by “and” are separate entries in the source; they are usually repeats but may differ in a detail not shown here. Identical values can stand only once. Compounds without any hit were thinned out: in the full panel of roughly 83,000, 20% have a hit.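 The test compound was applied at a single concentration to cells in 96-well plates for 48 hours, and percent growth was recorded.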 Active and inactive are the calls of the source. Rule for the calls: active = growth percent below 10; inactive = the rest.

tested on: HL-60(TB) leukemia; assay: NCI-60 one-dose screen, 48 h (100 = growth as untreated, 0 = no growth, -100 = all killed); settings: 10 µM unless noted

Structure (SMILES) | growth
N#C/C(=C\c1ccc(-c2ccc(Br)cc2)o1)c1nc(-c2ccco2)cs1 | 89.3% (inactive)
Cc1[nH]c2ccc(F)cc2c1CCNC(=O)C1CCN(C(=O)c2ccccc2)CC1 | 102% [25 µM] (inactive)
Cc1nc2cc(Nc3nc(N4CCOCC4)nc(N4CCN(C)CC4)n3)ccc2n1Cc1ccccc1 | 103% (inactive)
CCOC(=O)c1ccc(Nc2sc(C(=O)c3ccc(Br)cc3)c(N)c2C#N)cc1 | -2.85% (active)
Cc1cc(=O)[nH]c(O)c1C#N | 109% (inactive) and 137% (inactive)
COc1ccc2c(Nc3ccc(NS(C)(=O)=O)cc3)c3ccccc3nc2c1 | -8.29% (active)
N#Cc1nnn(-c2ccc(S(N)(=O)=O)cc2)c1NCC(=O)c1ccccc1 | 88.4% (inactive)
CCCCn1c(-c2ccc(F)cc2)nc2cc(OC)c(OC)cc2c1=O | 67.1% (inactive)
COc1ccc(/C=N\Nc2ccc([N+](=O)[O-])cn2)cc1OC | 100% (inactive)
COC(=O)c1ccc(C(=O)Nc2ccccc2N)cc1 | -18.5% (active)
Oc1ccc(CN2CCC(N3CCCCC3)CC2)c2cccnc12 | 28.2% (inactive)
COc1ccccc1C(C)=O | 105% (inactive) and 102% (inactive)
COc1ccc(/C(C)=C(\c2ccc(Cl)cc2)c2ccc(OCCN3CCCCC3)cc2)cc1F | -14% (active)
Nc1ncncc1-c1ccc(F)cc1 | 103% (inactive)
Cc1cc2c(O)c(-c3cc(Cl)ccc3Cl)c3sc(=O)oc3c2cc1C | 64.1% (inactive)
CCOC(=O)CNC(=O)CCCCSc1ncnc2nc[nH]c12 | 91.1% (inactive)
CCCCCCCCCCCCCCCCOP(=O)([O-])OCC[N+](C)(C)C | -29.6% (active)
N#CC1C(=O)c2ccccc2C1c1ccccc1 (stereo not given) | 108% (inactive) and 103% (inactive)
CCCC1CCC(O)(C(C)(O)C(=O)NC2C(=O)N3NCCCC3C(=O)N(O)C(C)C(=O)N3NCCCC3C(=O)N3NCC(O)CC3C(=O)NC(C)C(=O)OC2C(C)C)OC1CC (stereo not given) | -91.3% (active)
Cc1ccc(S(=O)(=O)Nc2ccc(Cl)cc2)cc1 | 119% (inactive)

Structure (SMILES) | growth
COc1cc2nc(-c3ccc(C(F)(F)F)cc3)cc(OCCN3CCCC3)c2cc1OC | 66.8% (inactive)
O=c1c2ccccc2nc2n1Cc1nc3ccccc3c(=O)n1C2 | 100% (inactive) and -60.2% (active)
COc1cc(C2=NN(C=O)C(c3cccc(Nc4ccnc5cc(C(F)(F)F)ccc45)c3)C2)cc(OC)c1OC (stereo not given) | 8.02% (active)
O=C(Nc1nc2ccc(C(=O)N3CCN(c4ccc(Cl)c(Cl)c4)CC3)cc2s1)c1ccc(NCCc2ccccc2)c([N+](=O)[O-])c1 | 101% (inactive)
CC1=CC(C)(C)NC(=S)N1c1ccc(Cl)cc1 | 94.7% (inactive) and 97.6% (inactive)
O=S(=O)(O)C1(O)CCCCC1 | 87.6% (inactive)
CCC(=C(c1ccc(OCCN2CCCC2)cc1)c1ccc(OCCN2CCCC2)cc1)c1ccc(Cl)cc1 | -52.5% (active)
CC1=CC(=C(c2ccc(N)cc2)c2ccc(N)cc2)C=CC1=N | -13.5% (active) and 47.8% (inactive)
CCC(O)c1ccccc1 (stereo not given) | 98.6% (inactive) and 77.4% (inactive)
COC(=O)c1n[nH]c2ccc3nc(-c4cn[nH]c4C(F)(F)F)c4c(c3c12)CCCC4 | 70% (inactive)
CCN(CC)c1ccc(/C=C/c2ccc3cc(C)ccc3[n+]2CC)cc1 | -41.5% (active)
COc1cc(CNCCN2C(=O)c3ccc4c5c(ccc(c35)C2=O)C(=O)N(CCNCc2cc(OC)c(OC)c(OC)c2)C4=O)cc(OC)c1OC | -48.7% (active)
Cc1[nH]c2ncnc(Oc3ccc(NC(=O)Nc4ccc(Cl)c(C(F)(F)F)c4)cc3)c2c1C | 65.6% (inactive)
COc1ccc(-c2nc(SCC(=O)Nc3nc(-c4ccccc4)cs3)[nH]c(=O)c2C#N)cc1 | 92% (inactive)
NC(Cc1ccccc1)C(=O)NC(Cc1ccccc1)C(=O)O (stereo not given) | 105% (inactive) and 102% (inactive)
COc1ccc(-c2cn[nH]c2-c2cc(OC)c(OC)c(OC)c2)cc1N | -17.8% (active) and -10.7% (active)
c1cc2[nH]ncc2cc1-c1nc2ccc3[nH]ncc3c2c2c1CCCC2 | -18.3% (active)
CC1(C)CCC(S(=O)(=O)c2ccc3c(c2)/C(=N\O)c2cc(S(=O)(=O)N4CCC(O)(c5cccc(C(F)(F)F)c5)CC4)ccc2-3)CC1 | -67.5% (active)
N=C(N)c1ccc(-c2ccc(-c3ccc(Cl)cc3)s2)nc1 | -39.1% (active)
Cc1ccccc1C1=N[C@@H](Cc2ccccc2)C(=O)c2c(nc3ccccn23)N1 | 125% (inactive)
